{"source": "paper PMC13494018", "data": [{"molecular_target": "VTCN1, Q7Z7D3", "sequence (Q7Z7D3 whole entry)": "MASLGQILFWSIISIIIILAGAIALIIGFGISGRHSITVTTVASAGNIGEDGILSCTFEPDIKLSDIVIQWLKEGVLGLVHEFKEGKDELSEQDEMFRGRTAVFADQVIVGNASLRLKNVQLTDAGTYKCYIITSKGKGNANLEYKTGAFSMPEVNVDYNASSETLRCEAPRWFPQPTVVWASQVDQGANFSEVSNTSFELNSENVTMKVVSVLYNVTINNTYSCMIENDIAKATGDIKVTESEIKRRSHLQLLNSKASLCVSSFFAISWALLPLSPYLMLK", "values": [{"binder": "design_609_7ee6ce64-4629-41e8-bcb4-ba0da017284d_478_dldesign_0_cycle1_af2pred (protein) DAVKKAAEEAAKEAAKHPKGEKIAKAIEKGAEVAIKNSDKSFSQAAGDGASTIISLLGKEAGVDAIEAQDYADYWLDLVEKNS", "binding in a display sort": "not found (inactive)"}, {"binder": "design_608_fd41b8f9-4da9-4c78-93ec-aaa316ed4933_2243_dldesign_0_cycle1_af2pred (protein) DEAKKEAAKAAQKAYEAIAEAEQAIRSGNAEELKKAAEEAKKAAKEAEKAAKKSKDKEVKEELKRVAKKAKEAAKKAKEAAKKLEA", "binding in a display sort": "not found (inactive)"}, {"binder": "design_609_7ee6ce64-4629-41e8-bcb4-ba0da017284d_842_dldesign_0_cycle1_af2pred (protein) SMREEELEADRKKVDEGAKELKKLGEEAAKKAKTWEEFVKGHKELREKAKEVVDAALPEVKPYAEKAASKVVHDARQKGAENVQKQK", "binding in a display sort": "not found (inactive)"}, {"binder": "design_608_fd41b8f9-4da9-4c78-93ec-aaa316ed4933_1996_dldesign_0_cycle1_af2pred (protein) AEKAKELREQAEKLREEARKYAEYAPPEVVHELYQAAAESISYFNLAEKGEATEEQIKEGEEAFKKLKELTEEIKERAKKAEEEA", "binding in a display sort": "not found (inactive)"}, {"binder": "design_609_7ee6ce64-4629-41e8-bcb4-ba0da017284d_367_dldesign_0_cycle1_af2pred (protein) KRKEEQLEKLKKLAEELEKKAKEYEKDKNFKEVAKAYKEAAKKLKEAAKTGDSKVAHEARQKAAEAEWLEKKAK", "binding in a display sort": "not found (inactive)"}, {"binder": "design_608_fd41b8f9-4da9-4c78-93ec-aaa316ed4933_2418_dldesign_0_cycle1_af2pred (protein) NKLLKEAIEALKKGIEAAKKGDLMEAQAYFTEARFYAEKYAKENPEYKEKAEKAAELAKEAIKTNGTPEAIKLAEEARKLLEEI", "binding in a display sort": "not found (inactive)"}, {"binder": "design_608_fd41b8f9-4da9-4c78-93ec-aaa316ed4933_2202_dldesign_0_cycle1_af2pred (protein) DEYLKEAEKVYKETKKVIEEAKKKEKEEALKEIAKATQEATMKLTELAAEAAREGDKETAEKIRELRRELIEYATKVAEEVKAK", "binding in a display sort": "not found (inactive)"}, {"binder": "design_609_7ee6ce64-4629-41e8-bcb4-ba0da017284d_21_dldesign_0_cycle1_af2pred (protein) SLEEELNKKKTEELIEEGIKALKEYAEKGKLEEGKAIASKKVQEAFDLGYEEGREAARKVREAYDKLAKEIEKKKA", "binding in a display sort": "not found (inactive)"}, {"binder": "design_608_fd41b8f9-4da9-4c78-93ec-aaa316ed4933_2275_dldesign_0_cycle1_af2pred (protein) MEKVKEEAEKLREEAEKAAKAGDVKAVSEAAHKLAELAAEAERESEEAGKVAREALRELREEAKAALAKRAAAAAA", "binding in a display sort": "not found (inactive)"}, {"binder": "design_609_7ee6ce64-4629-41e8-bcb4-ba0da017284d_730_dldesign_0_cycle1_af2pred (protein) SEQAKEELEKQEKVKEVAKKVRKALKELEEAGDEEAKKEAEKLRKEASEARLLAADDPEKGLEEMKKVLEKAEKKLKEVKAKL", "binding in a display sort": "not found (inactive)"}, {"binder": "design_609_7ee6ce64-4629-41e8-bcb4-ba0da017284d_665_dldesign_0_cycle1_af2pred (protein) MDEEKLKMAEEEMKEGEKYAKAAKAALKKGDAKKAATLASEALASYNAAAHLYELAGDKEKAKKALEEGKKVVEEVGAAVKA", "binding in a display sort": "not found (inactive)"}, {"binder": "design_609_7ee6ce64-4629-41e8-bcb4-ba0da017284d_91_dldesign_0_cycle1_af2pred (protein) SDLENNKKALQYAEAAAEAAEFGSLKAAQGLLKKAAELATDEETKKLLLEAAEKEDLKELLKLAKEAAKKLKKNVE", "binding in a display sort": "not found (inactive)"}, {"binder": "design_609_7ee6ce64-4629-41e8-bcb4-ba0da017284d_741_dldesign_0_cycle1_af2pred (protein) EKELAEEVIKKIKEKAEKAIKEGVSREEAEKVIKEIEELATKASWEAPEYAKELNRAAKEEKKKIKKAVEEREA", "binding in a display sort": "not found (inactive)"}, {"binder": "design_609_7ee6ce64-4629-41e8-bcb4-ba0da017284d_297_dldesign_0_cycle1_af2pred (protein) SPEEMIKKGKELVEKRLEKAKKTAEEKTPEEAKREAEAAVAFAEGVAEALAKHPEAAAAGEALLKETKEEAEKIIKKAKE", "binding in a display sort": "not found (inactive)"}, {"binder": "design_608_fd41b8f9-4da9-4c78-93ec-aaa316ed4933_2208_dldesign_0_cycle1_af2pred (protein) AAAAAAKAKALADAAKKAAKEYVKYAKEEDPEKGRKLLYEDMKKAYALAKADPALAPAAKEIAKIAQEAFQEIADIIGEKK", "binding in a display sort": "not found (inactive)"}, {"binder": "design_609_7ee6ce64-4629-41e8-bcb4-ba0da017284d_739_dldesign_0_cycle1_af2pred (protein) SEASKAAAEAYEKLAETEYLAKKAKESNAEEAEKYAKEAKEAAKEAIEAAKKAAELAPEGAPLMKKVEEKAKKAAEEAEKYAKKKK", "binding in a display sort": "not found (inactive)"}, {"binder": "design_609_7ee6ce64-4629-41e8-bcb4-ba0da017284d_81_dldesign_0_cycle1_af2pred (protein) SKALADALRAAQRALRALGRRAAALDPALAAEVTAALFAVYDQSTAEAAKAAADAAVAAATARIAALEAAA", "binding in a display sort": "not found (inactive)"}, {"binder": "design_608_fd41b8f9-4da9-4c78-93ec-aaa316ed4933_2160_dldesign_0_cycle1_af2pred (protein) MEEKAKKYLEAAKKAKKYAEYAAKIDKEAAEKAKEAAKLLEEAAKLYLEGADEEEIEKASKKAAEKLGEARFEYNVVKQKEKRK", "binding in a display sort": "not found (inactive)"}, {"binder": "design_608_fd41b8f9-4da9-4c78-93ec-aaa316ed4933_2157_dldesign_0_cycle1_af2pred (protein) SELEEEIKKLAKELNEAIMKLADLASPEETREAAKKALEAKKLAKEDPEKGLEKLKEALKETKKLLEKAEKEN", "binding in a display sort": "not found (inactive)"}]}]}
